# Where a chain is given by its changes, count along the chain named.
# Experiments:
# Assay in all cases: HT-SELEX; high values mean tight binding
# Conditions in all cases: protein: recombinant; vector His6-GST; dsDNA, one strand shown
# SALL4 ZFC4 WT (HT-SELEX) = biological target: T1, SALL4 ZFC4 WT (HT-SELEX) (Mus musculus, UniProt Q8BX22 870-940)
# T1 sequence: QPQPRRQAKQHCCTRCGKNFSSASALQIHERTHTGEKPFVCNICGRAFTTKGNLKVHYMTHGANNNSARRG
# Method in brief: (§1)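 Binding signal is defined as the fold change of each canonical k-mer's read fraction versus the initial random library. Selections used 1 µg of purified recombinant mouse SALL4 zinc finger cluster 4 (residues 870–940) with library DNA (1.5 µg first cycle, 200 ng later) in 100 µl of 10 mM Tris–HCl pH 7.5, 50 mM NaCl, poly(dI-dC) and DTT, for 10 min at room temperature, followed by Ni2+ bead capture, washing and PCR. Up to 6 such cycles were run in triplicate before MiSeq sequencing and 6-mer scanning.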
# [1] = biological target: T2, SALL4 ZFC4 R900W (HT-SELEX) (Mus musculus, UniProt Q8BX22 870-940, R900W)
# T2 sequence: T1 sequence with R31W
# Method in brief: as §1
# [2] = biological target: T3, SALL4 ZFC4 G921D (HT-SELEX) (Mus musculus, UniProt Q8BX22 870-940, G921D)
# T3 sequence: T1 sequence with G52D
# Method in brief: as §1
Sequence,binding signal (SALL4 ZFC4 WT (HT-SELEX)) [fold-change vs cycle 0],binding signal [1] [fold-change vs cycle 0],binding signal [2] [fold-change vs cycle 0]
GGTTTA,1.2 ± 0.0627,1.28 ± 0.0514,1.24 ± 0.0515
AAACAG,1.101 ± 0.00341,1.27 ± 0.0528,1.23 ± 0.0148
CGAAAC,0.59 ± 0.0153,0.676 ± 0.0229,0.748 ± 0.0402
CGAACC,0.34 ± 0.0157,0.416 ± 0.00929,0.549 ± 0.0764
CATCAG,0.861 ± 0.0198,0.967 ± 0.0193,0.996 ± 0.0231
TACGTA,1.26 ± 0.0297,1.33 ± 0.109,1.23 ± 0.0963
